Giardia FBPA inh: blocks Giardia fructose-bisphosphate aldolase activity | A8B2U2 | purified Giardia FBPA | AID 2451 | Potency, µM (titrated, usually from 59.6 µM), for inactives: at the top dose activity, negative = inhibition, actives largely listed as inhibitors | 0.71% of 290,000 active; note: potency is the fitted concentration of half-maximal effect; nearly all actives have a fitted effect of over 55% in size
Target sequence (A8B2U2 whole entry, looked up): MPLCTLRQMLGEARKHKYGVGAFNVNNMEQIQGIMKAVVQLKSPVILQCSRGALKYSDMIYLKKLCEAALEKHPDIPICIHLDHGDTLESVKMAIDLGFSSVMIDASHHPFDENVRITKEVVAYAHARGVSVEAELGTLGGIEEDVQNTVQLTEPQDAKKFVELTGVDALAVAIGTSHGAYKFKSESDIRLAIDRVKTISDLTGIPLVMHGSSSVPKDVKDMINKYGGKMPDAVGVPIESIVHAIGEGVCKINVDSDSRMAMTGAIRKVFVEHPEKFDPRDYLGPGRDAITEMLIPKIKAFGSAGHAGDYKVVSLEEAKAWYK
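40 nM FBPA preincubated 10 min at RT with compound (up to 57.5 uM final), then substrate plus GAPDH/TPI/NAD/arsenate coupling and diaphorase/resazurin added. Fluorescence read after 20 min at RT, 525/598 nm.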
HCMV antiviral: blocks human cytomegalovirus replication; HFF cells, HCMV-luciferase reporter, 72 h; active compounds read low; activity change, negative = inhibition, % at 57.5 µM; 4.5% of 410,000 active; AID 1259415; in the data active = activity change below about -60%; inconclusive = no clear call, values can overlap the other calls; inactive = above about -39%
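Human foreskin fibroblasts infected with luciferase-reporter HCMV at MOI 1 PFU/cell, compounds at two doses. Luciferase measured 72 h post infection; normalized to buffer-only basal and Salinomycin (10uM) controls.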
Sm TGR block: S. mansoni TGR enzyme inhibition; Q962Y6; purified TGR, DTNB reduction, TNB absorbance 405 nm; Potency, µM (doses to about 114 µM), inactives show at the top dose activity change, negative = inhibition, most hits filed as inhibitors; 3% of 360,000 active; note: potency is the fitted concentration of half-maximal effect; nearly all actives have a fitted effect of over 60% in size
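TGR 20 nM + NADPH 100 uM (dispensed conc.), cpd preinc 15 min RT; start with NADPH (500 uM addition) then DTNB (15 mM addition). Kinetic TNB absorbance, 405 nm filter. Four-parameter Hill fit across titration.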
Pf growth 96h: P. falciparum growth inhibition at 96 hour, primary screen for plastid delayed-death inhibitors; Potency, µM (titrated, usually from 28.7 µM), without a hit: at the highest dose activity change, negative = inhibition, hits mostly inhibitors; 6.9% of 320,000 active; P. falciparum luciferase reporter growth, 96 h; AID 504834; note: potency is the fitted concentration of half-maximal effect
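Plates of compound plus infected erythrocytes (2% hematocrit, 0.05% parasitemia final) incubate 96 hours, 37 C, 5% CO2. Detection reagent added; reduced luminescence from the parasites' luciferase reporter flags inhibition.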
Pf growth 48h: P. falciparum growth inhibition at 48 hours (one generation); P. falciparum luciferase growth in erythrocytes, 48 h; Potency, µM (top dose mostly 28.7 µM), for the others: at the top dose activity change, negative = inhibition, hits mostly inhibitors; 5.9% of 310,000 active; note: potency is the fitted concentration of half-maximal effect
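Cell-based growth assay: transgenic P. falciparum expressing firefly luciferase, cultured in red cells within RPMI 1640 containing 0.5% w/v Albumax, 24 mM bicarbonate and gentamycin. A drop in luciferase activity indicates inhibition.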
* marks the source's active call; other numbers are inactive results; ? = inconclusive; . = no result given; ! = repeats disagree; [ ] = dose if it differs, or a comment. Shown are actives, neighbours in structure and some others; about 14% of the full set was active somewhere. Unless noted, calls come from the whole dose curve; as a rule, active = well fitted curve in the direction sought with a large enough effect; inconclusive = small, poorly fitted or top-dose-only effect, or another doubt; inactive = no such curve, though single readings can be large; an effect the other way counts as inactive or inconclusive. % is set by controls: 0 for no effect and ±100 for the full control effect.

SMILES	Giardia FBPA inh	HCMV antiviral	Sm TGR block	Pf growth 96h	Pf growth 48h
Cn1nnnc1SCC(=O)N1c2ccccc2Sc2ccccc21	4%	23	0%	?	-18%
Cc1cccc(CNC(=O)c2ccc3nc(Cc4ccccc4)oc3c2)c1	.	4	3%	.	.
Cc1ccc(-c2c(C(=O)NNC(=S)NCC3CCCO3)csc2C)cc1 (centres undefined)	6%	?	.	19%	?
O=[N+]([O-])c1cc(-n2cccc2)ccc1N1CCOCC1	5%	?	0%	29%	24%
COc1ccc(/C=C/C(=O)c2nc3ccccc3n2CC(=O)c2ccc(OC)cc2)cc1	-4%	19	11%	-186%	10µM*
O=C(O)c1ccc(S(=O)(=O)NC2CCCc3ccccc32)cc1 (centres undefined)	?	7	-24%	81%	1%
COC(=O)N1[C@H]2CC[C@@]3(C)C=C(C)O[C@]1(C)C3c1ccccc12	-1%	.	.	.	.
COc1ccc(S(=O)(=O)Nc2ccc3c(c2)n(C)c(=O)n3C)cc1C	-5%	156	-8%	29%	29%
COC(=O)C1=C(C)NC2=C(C(=O)CCC2)C1c1ccc(-c2ccsc2C(=O)OC)o1 (centres undefined)	-2%	12	?	12µM*	?
Cn1c(-c2ccccc2)c(Sc2ccccc2)c2cc(-c3ccc4[nH]ccc4c3)ccc21	.	-12	.	.	.
CCN(CC(=O)Nc1cc(Cl)ccc1C)CC(=O)NC1CC1	.	24	.	.	.
CCCc1c(O)nc(SCCN(CC)CC)n(C(=O)c2ccccc2)c1=O	-9%	34	-17%	13µM*	?
CCCC(=O)C1=C(O)C(C(=O)OC)C(C)(C)CC1=Nc1cccc2ccccc12 (centres undefined)	-7%	-21	-2%	-27%	5.2µM*
Cc1ccc(-n2nc3c(=O)n(C(C)C(=O)NCc4ccc(Cl)cc4)nc(C)c3c2C)cc1 (centres undefined)	25%	-68*	4%	1.7µM*	?
COc1ccc(CN(C(=O)c2cccs2)C(C(=O)NC2CCCCC2)c2ccc3ncccc3c2)cc1 (centres undefined)	2%	-20	-21%	10µM*	?
CCNc1ncc2nc(-c3ccccc3)c(=O)n(C3CC3)c2n1	8%	.	.	.	.
CCCCC1=CC2=C(c3ccco3)C(=O)C(C)(OC(=O)c3ccc(OC)cc3)C(=O)C2=CN1CCCN(CC)CC (centres undefined)	-26%[12.9 µM]	-22	-35%	15µM*	?
Cc1c(NC(=O)C(C)C)cccc1-c1nc2ncccc2o1	10%	-16	-5%	9.3µM*	5%
CCOc1ccc(C(=O)Nc2ccc3[nH]ncc3c2)cc1	3%	180	5%	12µM*	183%
COc1cccc(C(=O)NNC(=O)c2ccc(NS(=O)(=O)c3cccs3)cc2)c1OC	.	23	0%	2.1µM*	2.9µM*
CC1CC(C)CN(C(=O)/C(=C\c2ccccc2)c2ccccc2)C1 (centres undefined)	8%	?	-5%	93%	1.9µM*
CCOc1ccc(-c2nc(CSCC(=O)N3CCN(c4cccc(C(F)(F)F)c4)CC3)c(C)o2)cc1	.	?	-3%	.	.
CC(=O)N1CCc2cc(S(=O)(=O)NC3CCCc4ccccc43)ccc21 (centres undefined)	-1%	-64*	-3%	-12%	-8%
COC(=O)[C@H]1[C@H](CO)[C@H]2Cn3c(ccc(Br)c3=O)[C@H]2N1C(C)=O	.	20	.	.	.
O=S(=O)(NC[C@@H]1CCC[C@H](CNS(=O)(=O)c2c(F)cccc2F)C1)c1ccc2c(c1)OCCO2	.	.	-8%	?	8.3µM*
SMILES	Giardia FBPA inh	HCMV antiviral	Sm TGR block	Pf growth 96h	Pf growth 48h
O=C(/C=C/c1ccco1)Nc1cccnc1	-18%	7	.	64%	90%
O=C(N/N=C/c1ccc([N+](=O)[O-])cc1)c1ccc(NS(=O)(=O)c2cccs2)cc1	.	-2	-3%	?	?
CC1=CC(C)(C)N(S(=O)(=O)c2ccc(F)cc2)c2ccc(C)cc21	4%	?	-6%	15µM*	.
COc1ccc(CN(C)C(=O)c2cccc(C(=O)N(C)Cc3ccc(OC)cc3)c2)cc1	7%	-71*	-7%	?	?
COc1ccc(N2CCN(Cc3cc(=O)oc4cc(C)c(Cl)c(C)c34)CC2)cc1	-10%	-21	-27%	-21%	4.1µM*
CCN(CC)c1cc(Cl)c2nonc2c1N	?	47	-2%	19%	?
CSc1ccccc1C(=O)N(C)Cc1ccccc1	2%	-27	.	83%	7%
O=C(CSc1nncs1)N1c2ccccc2Sc2ccccc21	7%	-35	-19%	.	13µM*
O=C(/C=C/c1ccco1)c1cccnc1	2%	-20	13µM*	?	.
O=C(COc1ccccc1)Nc1ccc2[nH]ncc2c1	8%	-32	-8%	29%	-11%
C[C@@H]1CN(S(=O)C(C)(C)C)[C@H](CCO)/C1=C\CCO (some centres undefined)	.	16	.	.	.
Cc1cc(C(=O)NNC(=O)c2ccc(Cl)cc2)c2ccccc2n1	.	0	-6%	24%	12%
N#C/C(=C\Nc1ccc2cn[nH]c2c1)c1nc(-c2ccc(Cl)cc2)cs1	?	?	-6%	4.1µM*	?
C[C@]12C=CC(=O)N[C@@H]1CC[C@@H]1C2CC[C@]2(C)C(C(=O)Nc3cc(C(F)(F)F)ccc3C(F)(F)F)CC[C@@H]12 (some centres undefined)	.	.	.	3.4µM*	4.8µM*
COc1ccc(C(=O)Nc2ccc3[nH]ncc3c2)cc1	-5%	51	-22%	133%	158%
COc1ccc(CCN(C)C(=O)CCc2nnc(-c3ccccc3)o2)cc1OC	3%	92	-9%	-26%	0%
CC(C)(C)OC(=O)NCCc1nnc(S(=O)(=O)Cc2ccc(Cl)cc2Cl)o1	-3%	47	0.89µM*	8%	-13%
NCCS	16µM*!	5	-11%	9%	4%
Clc1cccc(Cl)c1NC1=NCCN1	-4%	.	-7%	12µM*	-14%
COc1ccc(-n2c(=O)c(CCC(=O)N3CCC(C)CC3)nc3ccccc32)cc1	.	-32	-2%	?	9.3µM*
CC(=O)Nc1ccc(SCCN2CCN(C)CCC2=O)cc1	0%	.	.	.	.
CN(C)CCNC(=O)c1cccc(-c2cnc3c(NC=O)cc(/C=C/c4ccccc4)cn23)c1	.	-11	.	.	.
Cc1ccc2nc(SCc3nc4cc(Cl)ccc4c(=O)[nH]3)[nH]c2c1	1%	-19	5%	4%	?
CCc1ccc(CN(C)C(=O)c2cc(COc3cccc(C(F)(F)F)c3)on2)nc1	3%	11	-1%	?	?
CC(=C/C(=O)O)/C=C/c1ccco1	-14%	7	7.9µM*	?	?
Cc1cccc(CC2CC(=O)N(c3ccccc3)C2=O)c1 (centres undefined)	2%	-7	-11%	22%	-27%
O=C(CNc1cccc([N+](=O)[O-])c1)N/N=C/c1ccc([N+](=O)[O-])o1	-1%	-66*	.	-14%	?
Cc1cc(-c2nc3ncccc3o2)ccc1NC(=O)CC(C)C	1%	50	-6%	4.1µM*	8%
CC1CCN(C(=O)COc2ccc(S(=O)(=O)N3CCCC3)cc2)CC1	6%	106	-3%	14%	-21%
